Source: PubChem BioAssay (NCI)
Compounds without any hit were thinned out: in the full panel of roughly 79,000, 15% have a hit. Values without a mark were called inactive. The source made the active and inactive calls. Rule as the data show it: active = growth inhibition above about 70%; inactive = the rest. Where a SMILES comes first, the peptide text is derived from it. The star is where a group is joined. Cbz = O=C(OCc1ccccc1)*; OSu = O=C1CCC(=O)N1O*; OBn = c1ccc(CO*)cc1; Bn = c1ccc(C*)cc1; CH2Cl = ClC*

Assays:
[1] = NCI Yeast Anticancer Drug Screen. Data for the rad50 strain (AID 155);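 also: 0% = growth of vehicle-only cultures of the same strain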; settings: S. cerevisiae rad50 strain growth inhibition, hits give high values
Method in brief: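 Growth of the mutant yeast was measured after compound exposure and referenced to vehicle-treated cultures.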

[2] = NCI Yeast Anticancer Drug Screen. Data for the mec2-1 strain (AID 157); settings: S. cerevisiae mec2-1 strain, hits give high values
Method in brief: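 Test agents were screened against the mec2-1 yeast strain, with defined DNA repair or cell cycle alteration. Growth was scored as inhibition against vehicle-only controls.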

[3] = NCI Yeast Anticancer Drug Screen. Data for the sgs1 mgt1 strain (AID 161);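 also: 0% = growth of cultures given vehicle only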; settings: S. cerevisiae sgs1 mgt1 strain, hits give high values
Method in brief: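 Test agents were incubated with a DNA-repair-mutant yeast strain. Growth was then read and compared against vehicle-treated controls.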

[4] = NCI Yeast Anticancer Drug Screen. Data for the cln2 rad14 strain (AID 165);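 also: 0% = growth equal to vehicle treated cultures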; settings: S. cerevisiae cln2 rad14 strain, hits give high values
Method in brief: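 Growth of compound-exposed yeast (cln2 rad14 genotype) measured and expressed as inhibition relative to vehicle.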

[5] = NCI Yeast Anticancer Drug Screen. Data for the bub3 strain (AID 167); settings: S. cerevisiae bub3 mutant strain, hits give high values
Method in brief: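 Whole-cell yeast assay. The mutant strain was incubated with compounds, and growth inhibition was determined by comparison with vehicle-treated cells.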

[6] = NCI Yeast Anticancer Drug Screen. Data for the mlh1 rad18 strain (AID 175); settings: S. cerevisiae mlh1 rad18 strain growth inhibition, hits give high values
Method in brief: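 In this whole-cell yeast screen, a strain with altered DNA damage repair is challenged with compound, and its growth is measured against matched vehicle-treated controls.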

[7] = at 5.0 µM (retest, dose inferred, filed as 0.5)
[8] = at 50.0 µM (retest, dose inferred, filed as 5.0)

| SMILES | growth inhibition [1, 7] | growth inhibition [1, 8] | growth inhibition ([1]; at 50.0 µM) | growth inhibition [2, 7] | growth inhibition [2, 8] | growth inhibition ([2]; at 50.0 µM) | growth inhibition [3, 7] | growth inhibition [3, 8] | growth inhibition ([3]; at 50.0 µM) | growth inhibition [4, 7] | growth inhibition [4, 8] | growth inhibition ([4]; at 50.0 µM) | growth inhibition [5, 7] | growth inhibition [5, 8] | growth inhibition ([5]; at 50.0 µM) | growth inhibition [6, 7] | growth inhibition [6, 8] | growth inhibition ([6]; at 50.0 µM) |
| --- | --- | --- | --- | --- | --- | --- | --- | --- | --- | --- | --- | --- | --- | --- | --- | --- | --- | --- |
| CCOC(=O)C1=C(N)OC(c2ccccc2)=C(C#N)C1c1ccc(C)cc1 (configuration not stated) | 8% | 90% (active) | 96.1% (active) | 4% | 91% (active) | 97% (active) | 11% | 92% (active) | 97.3% (active) | 0% | 86% (active) | 96.6% (active) | -4% | 87% (active) | 96.3% (active) | 3% | 90% (active) | 96.5% (active) |
| Cc1c(N=Nc2ccc(Cl)cc2)c(-c2ccccc2)n(C2OC(CO)C(O)C(O)C2O)c(=S)c1C#N (configuration not stated) | -9% | 89% (active) | 96.6% (active) | -13% | 96% (active) | 97.2% (active) | 18% | 48% | 97.5% (active) | 18% | 95% (active) | 97.1% (active) | -2% | 95% (active) | 97.3% (active) | -7% | 96% (active) | 97.4% (active) |
| O=C(O)CCSc1ncnc2nc[nH]c12 | 3% | 0% | -22.9% | 1% | -18% | -12.8% | 0% | -24% | -30.5% | -25% | -97% | 27.4% | -10% | -7% | -18.8% | -7% | -1% | -13.9% |
| CC(C)CC(NC(=O)OCc1ccccc1)C(=O)NC(Cc1ccccc1)C(=O)CCl (stereo not drawn) (Cbz-Leu-Phe-CH2Cl; configuration not given here) | 43% | 62% | 28.9% | 48% | 86% (active) | 58.5% | 27% | 46% | 53.8% | 16% | 52% | -8.15% | 51% | 77% (active) | 87.5% (active) | 46% | 74% (active) | 54.9% |
| Clc1ccccc1/C=C/c1ccccn1 | -8% | 4% | 41.2% | -6% | -16% | 30.7% | -8% | 1% | 74.7% (active) | -9% | -16% | 16.2% | -3% | 30% | 67.5% | -7% | -6% | 71.8% (active) |
| COc1ccc(/C=C2\N=C(c3ccco3)OC2=O)cc1Br | 16% | 2% | -4.8% | -17% | -4% | 5.85% | -1% | 12% | 11% | 30% | 22% | 4.8% | 5% | 13% | 27.1% | -7% | -32% | 5.65% |
| CNC(=O)c1cccc2c(Nc3ccc(NS(C)(=O)=O)cc3OC)c3cccc(C)c3nc12 | 47% | 93% (active) | 75.8% (active) | 17% | 95% (active) | -0.8% | 12% | 66% | -4.45% | 30% | 57% | -0.4% | 19% | 91% (active) | -37.2% | 19% | 86% (active) | -24.5% |
| CCOC(=O)c1[nH]cc(C)c1-c1ccc2c(-c3ccccc3)nc3ccccc3n12 | 5% | 65% | 44.8% | 7% | 61% | 64.2% | 3% | 70% (active) | 60.4% | 12% | 81% (active) | 38.8% | 9% | 79% (active) | 40.6% | 12% | 73% (active) | 69% |
| CC(C)CC(NC(=O)C(N)CCC(=O)OCc1ccccc1)C(=O)NC(COCc1ccccc1)C(=O)NC(Cc1ccccc1)C(=O)ON1C(=O)CCC1=O (configuration not stated) (H-E(OBn)LS(Bn)F-OSu; configuration not given here) | 54% | 66% | 81.7% (active) | 48% | 74% (active) | 84.6% (active) | 48% | 81% (active) | 83.1% (active) | 41% | 71% (active) | 86.7% (active) | 42% | 81% (active) | 80.8% (active) | 60% | 79% (active) | 79% (active) |
| C1=C(c2c(-c3ccccc3)[nH]c3ccccc23)Cc2ccccc21 | 3% | 93% (active) | 12.6% | 0% | 95% (active) | 43.7% | 0% | 54% | 62.1% | -12% | 93% (active) | 30.2% | -3% | 58% | 71.4% (active) | 3% | 93% (active) | 54.8% |
| CSC(=S)OC1CC(n2cnc3c(NC(=O)c4ccccc4)ncnc32)OC1CO[Si](C)(C)C(C)(C)C (configuration not stated) | 1% | -1% | 6.5% | 0% | 2% | -3.65% | -1% | 2% | 10.4% | -1% | 6% | 73% (active) | -1% | -5% | 1.45% | 0% | -1% | 16.6% |
| CCN(CC)CCCC(C)Nc1cc(F)cc2cccnc12 (configuration not stated) | 10% | 81% (active) | 93.2% (active) | 4% | 31% | 63.2% | 28% | 75% (active) | 88.8% (active) | 10% | 30% | 44.9% | 15% | 41% | 88.3% (active) | 20% | 69% | 85.9% (active) |
| COc1ccccc1/C=C(\NC(=O)c1ccccc1)c1nc2ccccc2[nH]1 | 42% | 96% (active) | 97.8% (active) | 30% | 98% (active) | 95% (active) | 38% | 99% (active) | 96.4% (active) | 16% | 74% (active) | 95% (active) | 3% | 88% (active) | 98% (active) | 21% | 96% (active) | 96.4% (active) |
| OC1(c2ccccc2)c2ccccc2Sc2ccccc21 | 1% | 99% (active) | 99% (active) | 6% | 99% (active) | 99.2% (active) | 3% | 97% (active) | 99.2% (active) | 8% | 99% (active) | 99% (active) | -16% | 98% (active) | 99.3% (active) | 7% | 97% (active) | 99.1% (active) |
| CCc1cccc(CC)c1Nc1nc2c(s1)C(=O)c1ccccc1C2=O | 100% (active) | 99% (active) | 89.5% (active) | 100% (active) | 99% (active) | 91.9% (active) | 100% (active) | 99% (active) | 92.7% (active) | 87% (active) | 98% (active) | 90.3% (active) | 100% (active) | 99% (active) | 92.2% (active) | 99% (active) | 98% (active) | 90.8% (active) |
| O=S1CCS(=O)C1c1ccccc1 (configuration not stated) | -1% | 28% | 85.3% (active) | -6% | 26% | 61% | -5% | 33% | 54% | -18% | 8% | -11.1% | -14% | 38% | 67.8% | 2% | 39% | 37.7% |
| O=S(=O)(c1ccc(NC(=S)NCc2ccncc2)cc1)N1CCCCC1 | -30% | -2% | 15.5% | -11% | -43% | -13.6% | -14% | -13% | 10.7% | 2% | 16% | 5.3% | -31% | -18% | 9.35% | -27% | -8% | 6.9% |
| O=C(c1ccccc1)C1Cc2ccccc2C1=O (configuration not stated) | 2% | 39% | 78.5% (active) | -16% | 2% | 50.1% | 0% | 5% | 86.5% (active) | 3% | 1% | 19.8% | 35% | 13% | 4.4% | 2% | 11% | 84.2% (active) |
| O=C(NC[N+]12CCO[B-]1(c1ccc(Br)cc1)OCC2)c1ccccc1O (configuration not stated) | 10% | 48% | 65.2% | 11% | 43% | 56.2% | 23% | 51% | 60.2% | -4% | 38% | 21.3% | 26% | 63% | 61.5% | 24% | 72% (active) | 87.9% (active) |
